Results from PubChem BioAssay (NCI).
About 79,000 compounds went through this panel and 15% of them were active in at least one assay; those are over-represented in the sample as a whole. A number with no mark means an inactive call. Calls of active or inactive are those of the source. Rule as the data show it: active = growth inhibition above about 70%; inactive = the rest.

What was measured:
[1] = NCI Yeast Anticancer Drug Screen. Data for the rad50 strain (AID 155);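 also: 0% = growth of vehicle-only cultures of the same strain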; conditions: S. cerevisiae rad50 strain growth inhibition; at 50.0 µM; hits give high values
Outline: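 Inhibition values express reduced yeast growth in compound-treated cultures relative to vehicle-treated controls.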

[2] = NCI Yeast Anticancer Drug Screen. Data for the mec2-1 strain (AID 157); conditions: S. cerevisiae mec2-1 strain, at 50.0 µM, hits give high values
Outline: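 Using mec2-1 yeast: add compound, measure growth, express inhibition versus vehicle-treated cultures.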

[3] = NCI Yeast Anticancer Drug Screen. Data for the sgs1 mgt1 strain (AID 161);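 also: 0% = growth of cultures given vehicle only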; conditions: S. cerevisiae sgs1 mgt1 strain, at 50.0 µM, hits give high values
Outline: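 Percent growth inhibition was derived by comparing compound-exposed mutant yeast with vehicle-exposed cultures. The strain carries alterations in DNA damage repair.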

[4] = NCI Yeast Anticancer Drug Screen. Data for the cln2 rad14 strain (AID 165);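 also: 0% = growth equal to vehicle treated cultures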; conditions: S. cerevisiae cln2 rad14 strain, at 50.0 µM, hits give high values
Outline: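 Yeast strain cln2 rad14, bearing defects in cell cycle control and DNA repair, serves as the test system; values reflect growth inhibition compared with vehicle.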

[5] = NCI Yeast Anticancer Drug Screen. Data for the bub3 strain (AID 167); conditions: S. cerevisiae bub3 mutant strain, at 50.0 µM, hits give high values
Outline: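 Steps: expose the mutant yeast strain to compound; grow alongside vehicle-treated cultures; measure growth; express inhibition against the vehicle cultures.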

[6] = NCI Yeast Anticancer Drug Screen. Data for the mlh1 rad18 strain (AID 175); conditions: S. cerevisiae mlh1 rad18 strain growth inhibition; at 50.0 µM; hits give high values
Outline: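 Steps: expose repair-defective yeast to compound; measure growth; express inhibition against vehicle-treated controls.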

Row | Compound | growth inhibition [1] | growth inhibition [2] | growth inhibition [3] | growth inhibition [4] | growth inhibition [5] | growth inhibition [6]
1 | C=CC1ON(C)CCc2cc(OC)c(OC)cc21 (stereo not drawn) | -4.9% | -1% | -53.5% | 15.1% | -1.8% | -9.9%
2 | Nc1cc(S(=O)(=O)O)ccc1O | -1% | -16.1% | -21.9% | -41.9% | 3.05% | -33.5%
3 | OC1CCCCC12CC2 (stereo not drawn) | 3.85% | 1.5% | 5% | -3.55% | -15.2% | -3.2%
4 | CN(CO)N=Nc1ccc(C(F)(F)F)cc1 | -6.05% | -0.65% | -10% | -14.2% | 13.2% | 19.8%
5 | Cc1ccc(S(=O)(=O)OC2C3OC(C)(C)OC3OC2C2CSC(=S=O)S2)cc1 (stereo not drawn) | 31.6% | -0.6% | 21.8% | 22.2% | -3.15% | 12.7%
6 | CCCCOC(=O)/C=C/c1ccc(OC(C)C)cc1 | 3.95% | -9% | -9.4% | -48.1% | 19.9% | -10.4%
7 | COc1cc(C2C(Cl)C(=O)N2NC(=O)c2ccc(N)cc2)cc(Br)c1O (stereo not drawn) | 16.3% | 0.95% | 4.05% | -38% | 5.85% | -11.2%
8 | CC(C)(C)C(Br)CC(N)=O (stereo not drawn) | 22.1% | 1.55% | 2% | 4.3% | -6.95% | -6.85%
9 | CCCCCCCCCCCCCCCCc1c(C(=O)OC)[nH]c(=S)[nH]c1=O | -49% | -18.2% | -21.9% | -2.8% | -29.1% | -11.3%
10 | COC(=O)C1(CC(=O)c2ccc(Cl)cc2)NC(=S)NC(=O)C1C#N (stereo not drawn) | 13.6% | 12.6% | 8% | 7.95% | -10.9% | 22.5%
11 | Cc1ccc2ccccc2c1Cc1c(C=O)[nH]c(=S)[nH]c1=O | 94.7% (active) | 90.8% (active) | 97% (active) | 82.5% (active) | 90.5% (active) | 98.8% (active)
12 | COc1ccc2c(c1)C(C)(C(N)=O)CCC2 (stereo not drawn) | 3.25% | 4.8% | 3.7% | 5.5% | -12.2% | -13.2%
13 | O=C(N=Nc1c(O)[nH]c2ccccc12)c1ccncc1 | -10.8% | 2.15% | -9.25% | -19.4% | -7.4% | 11.1%
14 | CC(=O)NCC(N)=S | 5.85% | -24.1% | 0.65% | -1.55% | 5.3% | 4%
15 | C=C(C)C1CCC2(C)CC3C(=C)CC(O)C(O)C3(C)CCC12 (stereo not drawn) | 48.2% | 88.8% (active) | 90.8% (active) | 90% (active) | 90.2% (active) | 89.5% (active)
16 | CNS(=O)(=O)c1ccccc1C(=N)c1ccccc1 | -0.3% | -8.25% | -27.6% | -4.95% | -45.9% | -31.4%
17 | CCN(CC)CCCNc1[nH]ncc2c(C)c3nc4ccccc4c3cc12 | 14.1% | -10.2% | 14.7% | 10.1% | 9.4% | -4.05%
18 | Clc1ccc(CNc2ncnc3nc(Cl)[nH]c23)cc1 | -14.4% | -14.9% | -4.6% | -41.2% | -10.2% | -23.9%
19 | CCN(CC)c1ccc(NC(=S)Nc2cccc(C(F)(F)F)c2)c(C)c1 | 35.9% | 21.6% | 52.2% | 1.9% | 2.45% | 19.2%

Row | Compound | growth inhibition [1] | growth inhibition [2] | growth inhibition [3] | growth inhibition [4] | growth inhibition [5] | growth inhibition [6]
20 | O=C1NC(=O)C(=C/C=C/C=C\C2C(=O)NC(=O)NC2=O)C(=O)N1 | -15.1% | -38.4% | -10.1% | 2.1% | -23.1% | -10.6%
21 | CC(C)n1c(=S)[nH]c2c(=O)[nH]c(=O)[nH]c21 | -30.9% | -22.4% | 0.05% | -53.2% | 10.8% | -17.4%
22 | CCN(CC)CCC(C)C(Cc1cccs1)OC(C)=O (stereo not drawn) | 4.1% | -3.9% | -2.95% | -39% | 35.2% | 5.6%
23 | C=CC(C)(CCC=C(C)C)OC(C)=O (stereo not drawn) | 27.6% | 5.75% | 14.7% | 1.9% | 23.9% | 34.7%
24 | CCOC(=O)C1C=CC(C)N(C(=O)OCC)N1C(=O)OCC (stereo not drawn) | 0.35% | 2.45% | 7.5% | -2.3% | 49.9% | -13.7%
25 | CC(C)n1nnnc1-c1ccccc1 | -6.45% | -8.5% | 2% | -15.9% | -3.1% | 1.15%
26 | O.O.[Cu+2].[Cu+2].[NH-]CCC(=O)[N-]C(Cc1cnc[nH]1)C(=O)O.[NH-]CCC(=O)[N-]C(Cc1cnc[nH]1)C(=O)O (stereo not drawn) | -26.1% | 5.8% | 0.95% | 31.8% | 6.35% | 11.8%
27 | O=C(c1ccc(Cl)cc1)N(C(=S)N1CCN(c2ccccc2)CC1)C1CCCCC1 | 7.95% | -11.3% | -19.5% | 22.7% | -21% | -4.05%
28 | CC(C)=NNC(=O)c1n[nH]c(C)c1N=NN(C)C | 12.5% | -23.4% | 6.5% | -0.65% | -9.4% | 20.5%
29 | CC1([N+](=O)[O-])C(=O)C2(N3CCCC3)CCCC2C1c1ccccc1 (stereo not drawn) | 0.5% | 8.4% | -10.9% | -2.25% | 8.3% | -9.35%
30 | Cc1ccc(Cl)cc1N=C=S | -22% | -18.8% | 6% | -4.6% | -38.4% | -11.2%
31 | Cc1cnn(-c2ccccc2)[n+]1[O-] | 0.65% | 11.5% | 9.5% | -28.8% | 9.6% | 6.4%
32 | S=C(Cc1ccc2ccccc2c1)N1CCOCC1 | 29.4% | 1.95% | -2.1% | 23.6% | 30.4% | 12.9%
33 | O=c1oc2ccc(Br)cc2cc1-n1nnc2ccccc21 | -0.45% | -6.55% | 2.45% | 0.6% | 15.9% | 5.55%
34 | O=C1CCC2c3ccccc3NCN12 (stereo not drawn) | 7.05% | 7.75% | -35.6% | 22.4% | -15.2% | -31.8%
35 | COc1ccc2[nH]c3c(c2c1)-c1ncncc1CC3 | 37.4% | -9.65% | -3.7% | 6.1% | 40.4% | 24.4%
36 | COc1ccc(NC(=O)c2cccc([N+](=O)[O-])c2)cc1 | 8.1% | 23.1% | 24.6% | 1.8% | 4.1% | 5.8%
37 | COc1ccc(C)cc1NC(=S)NC(=O)c1cccc2ccccc12 | -38.6% | 12.9% | 9.85% | -61.1% | 40% | -1.55%
38 | CN(C)CCCNc1ccc2ncn3c4ccc(O)cc4c(=O)c1c23 | -4.45% | -3.9% | -14.3% | -15.3% | 0.5% | 7.9%
